In article PMC7862700, “An all-to-all approach to the identification of sequence-specific readers for epigenetic DNA modifications on cytosine” one finds binding signal data, which are given here for one sequence.

What all share (test): DAPPL (digital affinity profiling via proximity ligation, sequencing); 10 mM Tris-HCl pH 7.5, 50 mM NaCl, 1 mM DTT, 4% glycerol, room temperature, 30 min; GST-TFs on glutathione beads, 16-mer random dsDNA library, 0.1% formaldehyde crosslink after washing; high values mean tight binding
Test [1] addresses T1, FLI1 (Homo sapiens, UniProt Q01543 1-452).
T1 sequence: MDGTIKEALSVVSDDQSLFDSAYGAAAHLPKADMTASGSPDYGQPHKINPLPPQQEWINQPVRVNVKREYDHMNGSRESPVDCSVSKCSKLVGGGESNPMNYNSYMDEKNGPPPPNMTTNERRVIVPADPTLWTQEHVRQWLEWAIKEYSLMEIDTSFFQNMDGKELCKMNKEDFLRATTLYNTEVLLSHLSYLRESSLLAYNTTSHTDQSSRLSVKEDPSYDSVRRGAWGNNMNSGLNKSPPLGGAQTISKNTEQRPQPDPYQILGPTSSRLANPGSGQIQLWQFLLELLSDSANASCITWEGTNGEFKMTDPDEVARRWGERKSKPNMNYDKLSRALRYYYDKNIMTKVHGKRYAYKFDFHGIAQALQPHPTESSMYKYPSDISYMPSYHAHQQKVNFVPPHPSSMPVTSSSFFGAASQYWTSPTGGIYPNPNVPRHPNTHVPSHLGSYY
To be noted: protein: recombinant; tags: N-terminal GST; dsDNA, one strand shown. The method in brief: (§1)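 Human transcription factors were made in yeast as GST fusions, captured on glutathione beads and barcoded with DNA. With a tag-only sample included, the pool was incubated with 200 nmole of a random double-stranded 16-mer DNA library in Tris/NaCl/DTT/glycerol buffer at room temperature for 30 min, then crosslinked with 0.1% formaldehyde after washing, ligated by proximity, amplified and sequenced. For binding signal, each hexamer's read frequency for a factor is divided by its frequency for the tag-only sample.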

Test [2] addresses T2, ELK1 (Homo sapiens, UniProt P19419 1-428).
T2 sequence: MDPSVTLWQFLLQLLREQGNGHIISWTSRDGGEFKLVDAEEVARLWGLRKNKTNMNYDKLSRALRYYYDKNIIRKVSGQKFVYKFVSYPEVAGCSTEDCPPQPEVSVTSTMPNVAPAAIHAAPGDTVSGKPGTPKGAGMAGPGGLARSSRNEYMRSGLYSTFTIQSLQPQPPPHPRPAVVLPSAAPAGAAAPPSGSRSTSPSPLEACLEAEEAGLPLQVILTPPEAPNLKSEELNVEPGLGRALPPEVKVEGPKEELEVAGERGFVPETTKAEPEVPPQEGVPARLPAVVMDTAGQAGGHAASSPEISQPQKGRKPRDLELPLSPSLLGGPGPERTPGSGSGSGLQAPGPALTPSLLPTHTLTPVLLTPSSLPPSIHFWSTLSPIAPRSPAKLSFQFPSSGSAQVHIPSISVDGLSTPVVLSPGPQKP
Conditions: protein: recombinant; tags: N-terminal GST; dsDNA, one strand shown. In outline:
as §1

Test [3] deals with T3, GABPA (Homo sapiens, UniProt Q06546 1-454).
T3 sequence: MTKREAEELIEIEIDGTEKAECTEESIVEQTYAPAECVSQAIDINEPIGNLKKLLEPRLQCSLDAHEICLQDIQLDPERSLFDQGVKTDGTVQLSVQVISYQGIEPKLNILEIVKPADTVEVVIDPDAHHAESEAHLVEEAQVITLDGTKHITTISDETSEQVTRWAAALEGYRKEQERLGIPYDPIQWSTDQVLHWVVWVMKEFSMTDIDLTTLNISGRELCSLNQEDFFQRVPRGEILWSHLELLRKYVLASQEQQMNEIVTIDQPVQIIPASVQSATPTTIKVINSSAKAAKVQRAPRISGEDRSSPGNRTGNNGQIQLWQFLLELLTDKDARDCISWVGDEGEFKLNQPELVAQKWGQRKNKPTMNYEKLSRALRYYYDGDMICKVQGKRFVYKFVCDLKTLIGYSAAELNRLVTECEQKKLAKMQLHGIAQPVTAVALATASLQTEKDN
Conditions: protein: recombinant; tags: N-terminal GST; dsDNA, one strand shown. In outline: as §1

For test [4], the target named is T4, ERG (Homo sapiens, UniProt P11308 1-479).
T4 sequence: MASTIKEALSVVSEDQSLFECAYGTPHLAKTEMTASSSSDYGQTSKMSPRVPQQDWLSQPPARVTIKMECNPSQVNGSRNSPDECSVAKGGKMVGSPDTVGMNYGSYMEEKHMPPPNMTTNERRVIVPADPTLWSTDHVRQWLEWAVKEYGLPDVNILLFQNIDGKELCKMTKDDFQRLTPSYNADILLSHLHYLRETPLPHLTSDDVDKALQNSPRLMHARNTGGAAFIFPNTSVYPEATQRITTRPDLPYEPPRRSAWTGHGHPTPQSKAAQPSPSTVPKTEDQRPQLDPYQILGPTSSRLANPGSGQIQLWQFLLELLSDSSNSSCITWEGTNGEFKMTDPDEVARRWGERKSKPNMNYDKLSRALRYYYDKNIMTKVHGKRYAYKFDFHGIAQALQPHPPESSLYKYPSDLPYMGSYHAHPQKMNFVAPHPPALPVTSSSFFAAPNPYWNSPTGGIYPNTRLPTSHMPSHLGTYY
Conditions: protein: recombinant; tags: N-terminal GST; dsDNA, one strand shown. The method in brief: as §1

In test [5] the target is ELF1 (Homo sapiens, UniProt P32519 1-619). Conditions: protein: recombinant; tags: N-terminal GST; dsDNA, one strand shown. In outline:
as §1

The target in test [6] is T5, EHF (Homo sapiens, UniProt Q9NZC4 1-300).
T5 sequence: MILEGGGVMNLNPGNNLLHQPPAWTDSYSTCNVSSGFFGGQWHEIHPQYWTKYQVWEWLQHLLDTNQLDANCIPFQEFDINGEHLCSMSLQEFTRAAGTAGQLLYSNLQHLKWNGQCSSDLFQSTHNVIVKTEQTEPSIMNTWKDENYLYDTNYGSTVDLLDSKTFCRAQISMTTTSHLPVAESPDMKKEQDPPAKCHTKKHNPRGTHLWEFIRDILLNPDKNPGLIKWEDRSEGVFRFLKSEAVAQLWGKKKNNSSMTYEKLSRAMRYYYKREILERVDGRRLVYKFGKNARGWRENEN
Conditions: protein: recombinant; tags: N-terminal GST; dsDNA, one strand shown. The method in brief: as §1

Test [7] concerns the target SPI1 (Homo sapiens, UniProt P17947 1-270). Conditions: protein: recombinant; tags: N-terminal GST; dsDNA, one strand shown. In outline: as §1
Test [8] addresses SPIB (Homo sapiens, UniProt Q01892 1-262). To be noted: protein: recombinant; tags: N-terminal GST; dsDNA, one strand shown. In outline:
as §1

For test [9], the target named is T6, ELK3 (Homo sapiens, UniProt P41970 1-407).
T6 sequence: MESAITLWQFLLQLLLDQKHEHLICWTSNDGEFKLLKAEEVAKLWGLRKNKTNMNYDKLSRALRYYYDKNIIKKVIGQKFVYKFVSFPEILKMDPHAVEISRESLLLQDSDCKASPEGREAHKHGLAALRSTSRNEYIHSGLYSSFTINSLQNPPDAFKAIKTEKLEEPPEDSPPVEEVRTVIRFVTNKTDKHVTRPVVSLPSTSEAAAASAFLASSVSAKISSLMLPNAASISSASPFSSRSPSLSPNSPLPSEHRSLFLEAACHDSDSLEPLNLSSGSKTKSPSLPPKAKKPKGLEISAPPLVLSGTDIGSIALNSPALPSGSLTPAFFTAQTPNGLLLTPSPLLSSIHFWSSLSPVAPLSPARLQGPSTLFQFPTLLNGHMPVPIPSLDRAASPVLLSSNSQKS
To be noted: protein: recombinant; tags: N-terminal GST; dsDNA, one strand shown. The method in brief:
as §1

Test [10] addresses T7, FEV (Homo sapiens, UniProt Q99581 1-238).
T7 sequence: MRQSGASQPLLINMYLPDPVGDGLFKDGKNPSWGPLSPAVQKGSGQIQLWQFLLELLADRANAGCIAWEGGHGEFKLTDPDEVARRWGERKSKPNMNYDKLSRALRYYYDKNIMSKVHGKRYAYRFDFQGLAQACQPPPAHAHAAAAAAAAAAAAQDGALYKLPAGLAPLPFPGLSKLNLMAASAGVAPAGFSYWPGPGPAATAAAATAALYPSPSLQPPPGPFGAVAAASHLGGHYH
To be noted: protein: recombinant; tags: N-terminal GST; dsDNA, one strand shown. The method in brief:
as §1

Test [11] concerns the target ETV5 (Homo sapiens, UniProt P41161 1-510). To be noted: protein: recombinant; tags: N-terminal GST; dsDNA, one strand shown. The method in brief: as §1
The target of test [12] is HSF1 (Homo sapiens, UniProt Q00613 1-529). To be noted: protein: recombinant; tags: N-terminal GST; chain copies: 3; dsDNA, one strand shown. The method in brief:
as §1

In test [13] the target is T8, SPIC (Homo sapiens, UniProt Q8N5J4 1-248).
T8 sequence: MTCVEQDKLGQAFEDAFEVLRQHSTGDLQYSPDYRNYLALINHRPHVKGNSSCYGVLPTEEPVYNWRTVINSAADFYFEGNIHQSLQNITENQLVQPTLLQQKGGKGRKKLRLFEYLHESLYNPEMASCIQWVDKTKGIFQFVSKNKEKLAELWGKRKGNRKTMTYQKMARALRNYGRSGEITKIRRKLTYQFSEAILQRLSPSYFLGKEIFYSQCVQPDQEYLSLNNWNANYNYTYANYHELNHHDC
Conditions: protein: recombinant; tags: N-terminal GST; dsDNA, one strand shown. In outline:
as §1

For test [14], the target named is ELF4 (Homo sapiens, UniProt Q99607 1-663). Conditions: protein: recombinant; tags: N-terminal GST; dsDNA, one strand shown. The method in brief: as §1
Test [15] deals with T9, ELK4 (Homo sapiens, UniProt P28324-2 1-405).
T9 sequence: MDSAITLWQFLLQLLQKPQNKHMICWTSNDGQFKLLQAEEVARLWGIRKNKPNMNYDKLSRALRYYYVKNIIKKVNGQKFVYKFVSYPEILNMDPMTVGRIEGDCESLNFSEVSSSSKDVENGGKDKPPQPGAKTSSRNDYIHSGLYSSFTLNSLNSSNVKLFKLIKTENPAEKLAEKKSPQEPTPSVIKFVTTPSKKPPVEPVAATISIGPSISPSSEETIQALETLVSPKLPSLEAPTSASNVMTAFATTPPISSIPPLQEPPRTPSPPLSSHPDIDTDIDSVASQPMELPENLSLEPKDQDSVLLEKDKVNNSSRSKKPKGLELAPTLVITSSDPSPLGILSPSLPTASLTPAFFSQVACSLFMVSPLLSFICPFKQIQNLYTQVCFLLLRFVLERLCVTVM
To be noted: protein: recombinant; tags: N-terminal GST; dsDNA, one strand shown. The method in brief: as §1

Test [16] addresses T10, ETV2 (Homo sapiens, UniProt O00321 1-342).
T10 sequence: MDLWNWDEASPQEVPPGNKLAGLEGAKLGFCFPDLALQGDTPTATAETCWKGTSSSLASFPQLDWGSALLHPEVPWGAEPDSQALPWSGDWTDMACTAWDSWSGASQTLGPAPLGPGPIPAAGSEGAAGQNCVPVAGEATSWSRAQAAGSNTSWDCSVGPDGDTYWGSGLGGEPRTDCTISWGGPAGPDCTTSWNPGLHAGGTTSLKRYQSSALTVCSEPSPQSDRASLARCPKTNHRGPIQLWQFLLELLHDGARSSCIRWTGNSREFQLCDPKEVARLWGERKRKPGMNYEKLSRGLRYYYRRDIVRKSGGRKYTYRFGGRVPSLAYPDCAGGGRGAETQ
To be noted: protein: recombinant; tags: N-terminal GST; dsDNA, one strand shown. In outline:
as §1

Test [17] deals with T11, ELF3 (Homo sapiens, UniProt P78545 1-371).
T11 sequence: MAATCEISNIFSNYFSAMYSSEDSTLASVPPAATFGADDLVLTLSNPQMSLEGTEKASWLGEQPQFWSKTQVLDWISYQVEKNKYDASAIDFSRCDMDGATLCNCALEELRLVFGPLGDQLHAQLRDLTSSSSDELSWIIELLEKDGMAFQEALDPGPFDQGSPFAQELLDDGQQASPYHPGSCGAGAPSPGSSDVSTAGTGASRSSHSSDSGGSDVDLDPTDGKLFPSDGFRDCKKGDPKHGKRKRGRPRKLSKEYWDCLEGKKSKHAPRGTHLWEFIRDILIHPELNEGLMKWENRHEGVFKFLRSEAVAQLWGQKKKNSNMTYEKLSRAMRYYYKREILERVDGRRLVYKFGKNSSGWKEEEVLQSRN
Conditions: protein: recombinant; tags: N-terminal GST; dsDNA, one strand shown. The method in brief:
as §1

The target in test [18] is ETV1 (Homo sapiens, UniProt P50549 1-477). Conditions: protein: recombinant; tags: N-terminal GST; dsDNA, one strand shown. In outline: as §1
Chain of ETV1 (P50549 whole entry): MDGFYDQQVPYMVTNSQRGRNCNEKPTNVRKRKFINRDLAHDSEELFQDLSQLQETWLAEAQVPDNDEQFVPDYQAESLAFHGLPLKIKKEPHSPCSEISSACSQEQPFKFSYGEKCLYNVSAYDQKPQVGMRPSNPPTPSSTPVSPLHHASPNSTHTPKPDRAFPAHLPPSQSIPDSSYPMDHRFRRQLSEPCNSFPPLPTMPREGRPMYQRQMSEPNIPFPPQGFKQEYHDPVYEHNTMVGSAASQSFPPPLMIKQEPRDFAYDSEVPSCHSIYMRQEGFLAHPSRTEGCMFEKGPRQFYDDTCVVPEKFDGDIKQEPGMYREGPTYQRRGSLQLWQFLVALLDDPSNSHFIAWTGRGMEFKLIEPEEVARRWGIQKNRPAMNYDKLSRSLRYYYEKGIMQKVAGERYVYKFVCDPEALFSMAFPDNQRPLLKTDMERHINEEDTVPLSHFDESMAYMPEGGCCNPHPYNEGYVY

Chain of ETV5 (P41161 whole entry): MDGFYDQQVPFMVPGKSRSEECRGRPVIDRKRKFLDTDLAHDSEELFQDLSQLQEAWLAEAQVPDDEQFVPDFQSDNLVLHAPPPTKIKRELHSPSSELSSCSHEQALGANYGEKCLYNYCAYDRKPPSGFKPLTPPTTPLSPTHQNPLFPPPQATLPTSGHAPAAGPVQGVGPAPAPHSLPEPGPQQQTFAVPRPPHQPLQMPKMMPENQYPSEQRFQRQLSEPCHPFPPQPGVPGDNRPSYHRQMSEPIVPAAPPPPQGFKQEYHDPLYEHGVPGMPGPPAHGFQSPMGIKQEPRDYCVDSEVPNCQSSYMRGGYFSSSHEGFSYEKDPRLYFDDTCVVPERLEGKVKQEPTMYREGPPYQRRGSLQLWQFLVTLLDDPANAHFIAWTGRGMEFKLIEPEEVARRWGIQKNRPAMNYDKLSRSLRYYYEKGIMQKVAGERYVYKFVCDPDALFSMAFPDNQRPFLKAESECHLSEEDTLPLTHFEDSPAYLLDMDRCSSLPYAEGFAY
Chain of HSF1 (Q00613 whole entry): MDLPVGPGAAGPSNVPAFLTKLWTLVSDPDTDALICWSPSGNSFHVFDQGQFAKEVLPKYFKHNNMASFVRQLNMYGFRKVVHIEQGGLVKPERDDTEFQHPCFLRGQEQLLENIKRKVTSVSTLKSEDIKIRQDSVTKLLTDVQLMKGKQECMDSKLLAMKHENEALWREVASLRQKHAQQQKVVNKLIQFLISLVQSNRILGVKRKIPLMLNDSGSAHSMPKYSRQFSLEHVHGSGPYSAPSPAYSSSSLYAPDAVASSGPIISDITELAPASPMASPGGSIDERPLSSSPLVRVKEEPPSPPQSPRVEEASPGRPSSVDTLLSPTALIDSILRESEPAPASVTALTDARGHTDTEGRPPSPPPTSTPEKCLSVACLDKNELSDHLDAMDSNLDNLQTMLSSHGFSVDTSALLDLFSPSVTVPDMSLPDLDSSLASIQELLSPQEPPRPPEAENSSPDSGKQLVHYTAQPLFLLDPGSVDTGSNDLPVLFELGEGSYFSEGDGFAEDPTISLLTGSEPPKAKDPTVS
Chain of ELF1 (P32519 whole entry): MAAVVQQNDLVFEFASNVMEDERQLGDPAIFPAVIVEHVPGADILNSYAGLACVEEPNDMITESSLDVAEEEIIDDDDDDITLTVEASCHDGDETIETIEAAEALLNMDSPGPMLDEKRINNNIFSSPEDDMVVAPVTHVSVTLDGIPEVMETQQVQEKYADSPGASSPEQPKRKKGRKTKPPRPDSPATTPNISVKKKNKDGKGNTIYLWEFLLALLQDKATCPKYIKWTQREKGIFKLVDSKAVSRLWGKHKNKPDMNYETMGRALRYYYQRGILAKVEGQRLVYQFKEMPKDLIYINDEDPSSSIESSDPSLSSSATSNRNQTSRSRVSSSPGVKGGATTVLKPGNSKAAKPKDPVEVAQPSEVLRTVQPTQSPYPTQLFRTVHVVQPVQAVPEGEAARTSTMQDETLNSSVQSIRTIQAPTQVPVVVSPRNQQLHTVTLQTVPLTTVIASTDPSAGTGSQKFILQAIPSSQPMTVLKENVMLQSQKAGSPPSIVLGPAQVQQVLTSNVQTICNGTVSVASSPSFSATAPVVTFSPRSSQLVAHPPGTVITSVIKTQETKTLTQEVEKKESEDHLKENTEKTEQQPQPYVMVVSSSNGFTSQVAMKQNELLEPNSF
Chain of ELF4 (Q99607 whole entry): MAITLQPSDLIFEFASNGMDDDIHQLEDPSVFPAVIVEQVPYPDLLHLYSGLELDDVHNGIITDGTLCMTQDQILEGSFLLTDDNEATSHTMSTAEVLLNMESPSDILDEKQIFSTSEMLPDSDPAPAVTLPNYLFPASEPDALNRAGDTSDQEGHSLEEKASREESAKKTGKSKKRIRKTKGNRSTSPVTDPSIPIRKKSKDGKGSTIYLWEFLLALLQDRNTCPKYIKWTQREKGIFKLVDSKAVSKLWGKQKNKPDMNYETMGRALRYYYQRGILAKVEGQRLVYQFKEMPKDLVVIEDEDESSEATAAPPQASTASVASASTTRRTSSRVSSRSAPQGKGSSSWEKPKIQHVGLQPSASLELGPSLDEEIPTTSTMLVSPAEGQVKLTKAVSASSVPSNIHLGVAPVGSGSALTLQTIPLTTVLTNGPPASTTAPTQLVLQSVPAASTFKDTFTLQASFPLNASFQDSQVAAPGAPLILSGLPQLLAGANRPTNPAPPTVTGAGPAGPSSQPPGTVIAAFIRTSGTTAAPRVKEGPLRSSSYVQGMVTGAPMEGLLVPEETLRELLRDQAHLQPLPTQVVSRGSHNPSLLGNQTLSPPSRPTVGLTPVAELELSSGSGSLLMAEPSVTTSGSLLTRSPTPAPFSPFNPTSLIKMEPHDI
Chain of SPIB (Q01892 whole entry): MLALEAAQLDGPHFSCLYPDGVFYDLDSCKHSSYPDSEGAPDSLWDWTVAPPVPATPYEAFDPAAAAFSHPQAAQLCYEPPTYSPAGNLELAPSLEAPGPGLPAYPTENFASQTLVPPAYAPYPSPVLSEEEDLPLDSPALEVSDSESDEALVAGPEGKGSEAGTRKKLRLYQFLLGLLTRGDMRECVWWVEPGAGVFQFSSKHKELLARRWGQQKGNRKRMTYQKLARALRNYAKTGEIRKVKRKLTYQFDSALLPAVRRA

Turning to GTTCCG, the binding signal was 1.81 fold enrichment (6-mer frequency, TF over GST control) in test [1]; 2.02 fold enrichment (6-mer frequency, TF over GST control) in test [2]; 1.64 fold enrichment (6-mer frequency, TF over GST control) in [3]; 1.95 fold enrichment (6-mer frequency, TF over GST control) in test [4]; 1.78 fold enrichment (6-mer frequency, TF over GST control) in [5]; 2.05 fold enrichment (6-mer frequency, TF over GST control) in test [6]. Also, the binding signal is 2.19 fold enrichment (6-mer frequency, TF over GST control) in test [7]; 2.15 fold enrichment (6-mer frequency, TF over GST control) in test [8]; 1.71 fold enrichment (6-mer frequency, TF over GST control) in [9]; 1.99 fold enrichment (6-mer frequency, TF over GST control) in [10]; 1.94 fold enrichment (6-mer frequency, TF over GST control) in test [11]; 1.05 fold enrichment (6-mer frequency, TF over GST control) in test [12]. In addition, the binding signal is 2.08 fold enrichment (6-mer frequency, TF over GST control) in [13]; 1.64 fold enrichment (6-mer frequency, TF over GST control) in test [14]; 1.79 fold enrichment (6-mer frequency, TF over GST control) in test [15]; 1.61 fold enrichment (6-mer frequency, TF over GST control) in test [16]; 1.82 fold enrichment (6-mer frequency, TF over GST control) in test [17]; 2.07 fold enrichment (6-mer frequency, TF over GST control) in test [18].
